The values below come from PubChem BioAssay (EPA / NIEHS).

Results filed as inconclusive are left out. The source made the active and inactive calls. How the source made its calls: active means hit-call score of the fitted dose curve at least 0.9, where 1 is the maximum; inconclusive means response in the unintended direction; inactive means score below 0.9.

Sequence of human Matrix Metalloproteinase-7 (MMP7), MMP7 (gene 4316) (P09237 whole entry, looked up): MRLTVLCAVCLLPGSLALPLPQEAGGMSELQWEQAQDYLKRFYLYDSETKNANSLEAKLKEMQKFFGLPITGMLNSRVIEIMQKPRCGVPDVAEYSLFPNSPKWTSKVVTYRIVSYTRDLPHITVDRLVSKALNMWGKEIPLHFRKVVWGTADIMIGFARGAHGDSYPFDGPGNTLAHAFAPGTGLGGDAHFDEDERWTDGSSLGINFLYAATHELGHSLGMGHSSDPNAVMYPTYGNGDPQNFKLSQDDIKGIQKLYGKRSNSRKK

This assay has as its target human Matrix Metalloproteinase-7 (MMP7), MMP7 (gene 4316) (UniProt P09237). The assay is described as follows: NVS_ENZ_hMMP7: NovaScreen (NVS) Enzymatic Assay for human Matrix Metalloproteinase-7 (MMP7) (AID 2283183). In outline: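 Compounds first tested at 25 uM in duplicate, then at up to 50 uM in concentration series if active. Protease activity measured by fluorescence intensity 1 h after dosing, with fitting relative to DMSO.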
On to `C#CC(O)C(CC)CCCC` (stereo not drawn), for which the result was inactive.

`Nc1nc(=S)c2[nH]cnc2[nH]1`: the compound was called inactive.

With `CN(C)CCCN(C)CCCN(C)C`, the call was inactive.
